# Measurements from PubChem BioAssay (Tox21).
# Records with an inconclusive call do not appear. Unmarked numbers belong to inactive results. Calls of active or inactive are those of the source. Calls follow the shape of the dose curve; as a rule, active = well fitted cell-killing curve with a large enough effect in the repeat runs; inconclusive = weak or mixed curves, or effect the other way; inactive = flat fitted curve, though single readings scatter.
# Test: qHTS RealTime-Glo MT Cell Viability Assay in HepG2 cells - 0 hour (AID 1224889); also: nearly all actives have a fitted effect of over 50% in size
# Details: RealTime-Glo luminescence; series mostly up to 76.8 µM; activity change, negative = cytotoxicity: at the top concentration
# Excerpt: U.S. Tox21 Program National Center for Advancing Translational Sciences [NCATS] NIH Chemical Genomics Center [NCGC] U.S. Environmental Protection Agency [EPA] National Institutes of Environmental Health Sciences [NIEHS] National Toxicology Program [NTP] U.S. Food and Drug Administration [FDA] Tox21 Assay Overview: Measure of cell viability is critical in the cell-base assay. Analysis of cell viability is necessary for the characterization of cell responses to cytotoxic drugs and environmental stress. A RealTime-Glo MT Cell Viability Assay to monitor cell viability in real time of continues cell culture during 40 hours of compound treatment was used to screen Tox21 10K library compounds in HepG2 cells. The RealTime-Glo MT Cell Viability Assay is a nonlytic, homogeneous, bioluminescent method to measure cell viability in real time using a simple, plate-based method. The assay involves adding NanoLuc luciferase and a cell-permeant prosubstrate to cells in culture. Viable cells reduce the proprietary prosubstrate to generate a substrate for NanoLuc luciferase. This substrate diffuses from cells into the surrounding culture medium, where it is rapidly used by the NanoLuc Enzyme to produce a luminescent signal. The signal correlates with the number of viable cells, making the assay well suited for cytotoxicity studies.
# Tox21 Assay Protocol Summary: The mixture of HepG2 cell suspension and reagents were dispensed at 600cells/6 ul/well in 1536-well tissue culture treated black solid bottom plates using a Multidrop dispenser. After the assay plates were incubated at a 37 C/5% CO2 incubator for 5 hours, 23 nL of compounds dissolved in DMSO, positive and negative controls was transferred to the assay plate by a pintool work station. The plates were incubated at 37 C for 40 hours. The luminescence intensity were measured at 0h, 8h, 16h, 24h, 32h and 40h time points using ViewLux plate reader during compound treatment.
# % is scaled to controls: 0 for no effect and ±100 for the full control effect; potency is read from the fitted curve at half-maximal effect.
SMILES,"activity change, negative = cytotoxicity",Potency
O=C1OCCO1,1.19%,
CCC(=O)CC,2.19%,
O=C1NC(c2ccccc2)(c2ccccc2)C(=O)N1COP(=O)(O)O,4.03% [at 35.3 µM],
ONc1ccccc1,-0.252%,
CCCCCCCCCOC(=O)CCCCC(=O)OCCCCCCC,11%,
O=S(=O)(O)c1ccc2c(N=Nc3ccc(S(=O)(=O)O)c4ccccc34)c(O)c(S(=O)(=O)O)cc2c1,7.14% [at 6.97 µM],
CCC(=O)Oc1ccc2c(c1)CC[C@@H]1[C@@H]2CC[C@@]2(C)[C@H]1C[C@@H](OC(=O)CC)[C@@H]2OC(=O)CC,-7.75% [at 35.3 µM],
O=C1CCC(=O)N1Cl,-11.3%,
C=C(C)[C@@H]1CC=C(C)C(=O)C1,-0.139%,
CC(C)C[C@@H]1[C@H](c2ccccc2)OC(=O)N1CCCN1CCCCCC1,-0.0408% [at 35.3 µM],
C[C@]12CCC(=O)C=C1CC[C@H]1[C@@H]3CC[C@](O)(C(=O)CO)[C@@]3(C)C[C@H](O)[C@@]12F,,2130 nM (active)
O=NN(CCCl)C(=O)NC1CCCCC1,-1.92% [at 35.3 µM],
CCn1cc(C(=O)O)c(=O)c2cnc(N3CCCC3)nc21,-5.5% [at 6.97 µM],
COCCc1ccccn1,6.72% [at 35.3 µM],
Cc1c(C(=O)c2c[nH]n(C)c2=O)ccc(S(C)(=O)=O)c1C1=NOCC1,6.85% [at 35.3 µM],
CC(=O)CCC1=C(C)CCCC1(C)C,-8.22%,
CCCCCCCCCCCCCCCCCC#N,-9.78%,
CCNC(=O)NCc1cccc(Cl)c1,-1.51% [at 35.3 µM],
C=CC(=O)OCC1CCCO1 (stereo not given),6.39%,
CC(=O)OC(C)=O,3.39%,

SMILES,"activity change, negative = cytotoxicity",Potency
CC1OCCC1=O (stereo not given),1.34%,
CN(C)CCN(C)CCO,1.88%,
CC(C)Nc1ccccc1,2.18%,
CC(=O)OCC(=O)Nc1cc(C#N)cc(NC(=O)COC(C)=O)c1Cl,10.6% [at 35.3 µM],
O=C(CCCl)NCCc1ccccc1,9.89% [at 35.3 µM],
C=CCOC(=O)CCCCCC,-0.893%,
Nc1nnnn1-c1ccccc1,3.42% [at 35.3 µM],
Cc1ccc2c(c1)C(=O)c1ccccc1C2=O,6.62%,
N#Cc1ccccc1O,-3.4%,
CC1CCc2c(N3CCC(O)CC3)c(F)cc3c(=O)c(C(=O)O)cn1c23 (stereo not given),-13.3% [at 35.3 µM],
O=C1c2ccccc2C(=O)c2cc(Cl)ccc21,1.38% [at 6.97 µM],
Cc1cc(-c2ccccc2)nnc1NCCN1CCOCC1,0.236% [at 35.3 µM],
COc1ccc2c(c1)c1c3n2CCN(C)C3=NCC1,-22.4% [at 35.3 µM],
CC1=C(C(=O)O)N2C(=O)[C@@H](NC(=O)[C@H](N)C3=CCC=CC3)[C@H]2SC1,1.18% [at 35.3 µM],
N#Cc1cscn1,3.22%,
CC(=O)Nc1ccc(OC(=O)c2ccccc2OC(C)=O)cc1,-2.07% [at 35.3 µM],
CC/C=C\CCOC(=O)c1ccccc1O,-10.2%,
CC1c2ccccc2CN1NC(=O)c1ccc(Cl)c(S(N)(=O)=O)c1 (stereo not given),-12.3% [at 35.3 µM],
CCCCSCCCC,1.7%,
C=C(C)C1CC=C(C)C(=O)C1 (stereo not given),1.79%,
